The source of these data is PubChem BioAssay (Tox21).

Several values for one entry are separate records, joined by “and”; a condition that tells them apart may be missing. Identical values can stand only once. Results filed as inconclusive are left out. A structure can be active in one record and inactive in another. Unmarked numbers belong to inactive results. Activity calls are given as the source filed them. The call rests on the fitted dose curve; in most records, active means well fitted cell-killing curve with a large enough effect in the repeat runs; inconclusive means weak or mixed curves, or effect the other way; inactive means flat fitted curve, though single readings scatter.
On the % scale 0 is the no-effect control and ±100 the full control effect; potency means the concentration at half of the fitted maximal effect.

This test can be described thus: qHTS assay to identify small molecule antagonists of the estrogen receptor alpha (ER-alpha) signaling pathway using the BG1 cell line - cell viability counter screen (AID 743081).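 Further: compound given together with 17beta-estradiol as the ER stimulus; nearly all actives have a fitted effect of over 45% in size.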 The following applies: BG1Luc4E2 viability, CellTiter-Fluor, 22 h; series mostly up to 70.3 µM; activity change, negative = cytotoxicity: at the top concentration. Background: qHTS replaces the single test concentration by a dilution series.
Regarding `N#Cc1ccc(CC(=O)c2cccc(C(F)(F)F)c2)cc1`, the “activity change, negative = cytotoxicity” value was 9.21%.

Take `Cc1c(Nc2ncccc2C(=O)O)cccc1C(F)(F)F`: the “activity change, negative = cytotoxicity” value is -1.51% [at 32.5 µM].

As to `COC(=O)c1cc(Cl)ccc1[N+](=O)[O-]`, the “activity change, negative = cytotoxicity” value is 6.9%.

`CC1=CC(=C(c2ccc(N)cc2)c2ccc(N)cc2)C=CC1=N`: the Potency was 11.9 µM (active) and the activity change, negative = cytotoxicity was -20.8% [at 8.47 µM].

With `c1ccc(CCNc2nc(-c3ccccc3)cs2)cc1`, the “activity change, negative = cytotoxicity” value is 23%.

Regarding `O=C(O)COCC(=O)O`, the “activity change, negative = cytotoxicity” value was 28.1% [at 95 µM].

As to `CC(C)(Cc1c[nH]c2ccccc12)NCC(O)COc1ccccc1C#N` (stereo not drawn), the “activity change, negative = cytotoxicity” value was -22.8%.

Regarding `O=C(OC1C[C@H]2CC[C@@H](C1)[N+]21CCCC1)C(O)(c1ccccc1)c1ccccc1` (stereo partly drawn), the “activity change, negative = cytotoxicity” value was 4.28%.

Take `C=C[Si]1(C)O[Si](C)(C=C)O[Si](C)(C=C)O[Si](C)(C=C)O1` (stereo not drawn): the “activity change, negative = cytotoxicity” value was 1.33%.

On to `Cc1c(Cl)cccc1Nc1ccccc1C(=O)O`, for which the “activity change, negative = cytotoxicity” value was -1.35%.

On to `O=C(O)CNc1ccccc1`, for which the “activity change, negative = cytotoxicity” value is -0.171%.

Regarding `C=C[Si](OCC)(OCC)OCC`, the “activity change, negative = cytotoxicity” value was 4.76%.

In the case of `C=CC(C)(O)CC/C=C(/C)CCC=C(C)C` (stereo not drawn), the “activity change, negative = cytotoxicity” value was 2.02%.

As for `Cc1nc2sccn2c(=O)c1CCN1CCC(=C(c2ccc(F)cc2)c2ccc(F)cc2)CC1`, the “activity change, negative = cytotoxicity” value was -12.2%.

Regarding `CCCCC(CC)COCCC#N` (stereo not drawn), the “activity change, negative = cytotoxicity” value is 22.4%.

For the compound `C[Si](C)(C)O[Si](C)(C)O[Si](C)(C)C`, the “activity change, negative = cytotoxicity” value was 7.14%.

With `Nc1ccccc1Nc1ccccc1`, the “activity change, negative = cytotoxicity” value is 0.661%.

On to `CCOc1ccc2c(c1)C(C)CC(C)(C)N2` (stereo not drawn), for which the “activity change, negative = cytotoxicity” value is -3.06%.

On to `O=c1c2ccccc2oc2ccccc12`, for which the “activity change, negative = cytotoxicity” value was 5.47%.

For the compound `O=[N+]([O-])c1ccc(Cl)cc1Cl`, the “activity change, negative = cytotoxicity” value is -7.36%.

Take `Cc1ccc2ccccc2c1[N+](=O)[O-]`: the “activity change, negative = cytotoxicity” value was -1.88%.

Turning to `O=C(O)c1ccccc1[N+](=O)[O-]`, the “activity change, negative = cytotoxicity” value is 0.786%.

On to `CC(C(=O)O)c1ccc(/C=C2\CCCCC2=O)cc1` (stereo not drawn), for which the “activity change, negative = cytotoxicity” value was 25.1%.

As to `CC(=O)Nc1ccn(C2COC(COC(=O)c3ccccc3)O2)c(=O)n1` (stereo not drawn), the “activity change, negative = cytotoxicity” value is -21.9%.

Take `CC(C)C[C@H](NC(=O)[C@H](Cc1ccccc1)NC(=O)c1cnccn1)B(O)O`: the Potency is 1.06 µM (active) and 668 nM (active).

Turning to `CC(C)CCCCCCCOC(=O)c1ccc(C(=O)OCCCCCCCC(C)C)c(C(=O)OCCCCCCCC(C)C)c1`, the “activity change, negative = cytotoxicity” value was -3.12%.

On to `CCCCCCCCNC`, for which the “activity change, negative = cytotoxicity” value was 0.265%.

In the case of `CCCCCCCCS`, the “activity change, negative = cytotoxicity” value is -1.41% [at 95 µM].

For `C=CC(O)CCCCC` (stereo not drawn), the “activity change, negative = cytotoxicity” value was -3.46%.

With `CCCCCCCCCCCCCCCCC(=O)O`, the “activity change, negative = cytotoxicity” value was 27.4%.

In the case of `CCOCCn1c(N2CCCN(C)CC2)nc2ccccc21`, the “activity change, negative = cytotoxicity” value was -1.21%.

`Cc1cc(C)n(CO)n1`: the “activity change, negative = cytotoxicity” value is -11.6%.
